Here are results for ten compounds from PubChem BioAssay (NCI).

Compounds without any hit were thinned out: in the full panel of roughly 79,000, 15% have a hit. A number with no mark means an inactive call. Activity calls are given as the source filed them. No stated cut-off is given here; in the data, active means growth inhibition above about 70%; inactive means the rest.

A short description of assay [1]: NCI Yeast Anticancer Drug Screen. Data for the rad50 strain (AID 155).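 Further: 0% = growth of vehicle-only cultures of the same strain.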 The settings on record: S. cerevisiae rad50 strain growth inhibition, active compounds read high. In a few lines:
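A DNA repair-deficient yeast mutant serves as the test organism; compound-induced growth inhibition is calculated against vehicle-treated cells.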

Assay [2] can be described thus: NCI Yeast Anticancer Drug Screen. Data for the mec2-1 strain (AID 157). The settings on record: S. cerevisiae mec2-1 strain, active compounds read high. Put shortly:
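Cells of the genetically defined mec2-1 yeast strain are incubated with test compound. Inhibition of growth is calculated against vehicle-treated controls.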

Assay [3] can be described thus: NCI Yeast Anticancer Drug Screen. Data for the sgs1 mgt1 strain (AID 161).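 Further: 0% = growth of cultures given vehicle only.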 The settings on record: S. cerevisiae sgs1 mgt1 strain, active compounds read high. In a few lines:
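Genetically altered yeast, compound exposure, growth inhibition relative to vehicle.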

Assay [4] can be described thus: NCI Yeast Anticancer Drug Screen. Data for the cln2 rad14 strain (AID 165).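 Further: 0% = growth equal to vehicle treated cultures.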 The settings on record: S. cerevisiae cln2 rad14 strain, active compounds read high. Put shortly: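 The screen exposed genetically defined yeast (cln2 rad14) to test compounds and scored growth inhibition relative to vehicle-treated controls.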
Assay [5] can be described thus: NCI Yeast Anticancer Drug Screen. Data for the bub3 strain (AID 167). Particulars: S. cerevisiae bub3 mutant strain, active compounds read high. In a few lines: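 Inhibition values come from growth of compound-treated mutant yeast normalised to vehicle-treated controls.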
Assay [6] in a line: NCI Yeast Anticancer Drug Screen. Data for the mlh1 rad18 strain (AID 175). Particulars: S. cerevisiae mlh1 rad18 strain growth inhibition, active compounds read high. In a few lines: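 Compound-treated yeast growth, normalised to vehicle controls. Strain bears defined DNA repair mutations.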
Setting [7] is: at 5.0 µM (retest, dose inferred, filed as 0.5).
[8] abbreviates: at 50.0 µM (retest, dose inferred, filed as 5.0).

As for `CCOP(=O)(C=C=C1CCC2[C@@H]3CCc4cc(OC)ccc4C3CC[C@]12C)OCC` (stereo not given in full), the growth inhibition was 5% in assay [1] (setting [7]); 97% (active) in assay [1] (setting [8]); 97.7% (active) in assay [1] (at 50.0 µM); -1% in assay [2] (setting [7]); 99% (active) in assay [2] (setting [8]); 98.3% (active) in assay [2] (at 50.0 µM). Further, the growth inhibition was 3% in assay [3] (setting [7]); 98% (active) in assay [3] (setting [8]); 98% (active) in assay [3] (at 50.0 µM); 1% in assay [4] (setting [7]); 98% (active) in assay [4] (setting [8]); 97.8% (active) in assay [4] (at 50.0 µM). Further, the growth inhibition is 13% in assay [5] (setting [7]); 98% (active) in assay [5] (setting [8]); 98% (active) in assay [5] (at 50.0 µM); -7% in assay [6] (setting [7]); 98% (active) in assay [6] (setting [8]); 98% (active) in assay [6] (at 50.0 µM).

Turning to `Clc1ccc(/C=C\c2ccncc2)cc1`, the growth inhibition in assay [1] (setting [7]) was 3%; in assay [1] (setting [8]), 58%; in assay [1] (at 50.0 µM) it was 48.2%; in assay [2] (setting [7]), 4%; in assay [2] (setting [8]), 51%; in assay [2] (at 50.0 µM), 44.9%. Besides, the growth inhibition was 4% in assay [3] (setting [7]); 59% in assay [3] (setting [8]); 29.1% in assay [3] (at 50.0 µM); 1% in assay [4] (setting [7]); 7% in assay [4] (setting [8]); 29.7% in assay [4] (at 50.0 µM). Moreover, the growth inhibition in assay [5] (setting [7]) was 4%; in assay [5] (setting [8]), 39%; in assay [5] (at 50.0 µM), 30%; in assay [6] (setting [7]), -1%; in assay [6] (setting [8]), 32%; in assay [6] (at 50.0 µM), 62%.

As for `COc1ccc(/C=N/Nc2ccccc2)cc1`, the growth inhibition in assay [1] (setting [7]) is 7%; in assay [1] (setting [8]) it was 97% (active); in assay [1] (at 50.0 µM), 98.5% (active); in assay [2] (setting [7]), -12%; in assay [2] (setting [8]), 85% (active); in assay [2] (at 50.0 µM), 99% (active). The growth inhibition in assay [3] (setting [7]) is -6%; in assay [3] (setting [8]) it was 97% (active); in assay [3] (at 50.0 µM), 98.9% (active); in assay [4] (setting [7]), -9%; in assay [4] (setting [8]), 93% (active); in assay [4] (at 50.0 µM), 98.7% (active). Moreover, the growth inhibition in assay [5] (setting [7]) is -17%; in assay [5] (setting [8]), 97% (active); in assay [5] (at 50.0 µM) it was 99% (active); in assay [6] (setting [7]), 8%; in assay [6] (setting [8]) it was 96% (active); in assay [6] (at 50.0 µM) it was 98.4% (active).

In the case of `Cc1[nH]nc(-c2ccon2)c1N=O`, the growth inhibition in assay [1] (setting [7]) is 12%; in assay [1] (setting [8]) it was 61%; in assay [1] (at 50.0 µM), 68.7%; in assay [2] (setting [7]), -28%; in assay [2] (setting [8]) it was 66%; in assay [2] (at 50.0 µM) it was 28.8%. In addition, the growth inhibition in assay [3] (setting [7]) was 16%; in assay [3] (setting [8]), 80% (active); in assay [3] (at 50.0 µM), -1.75%; in assay [4] (setting [7]) it was 22%; in assay [4] (setting [8]), 48%; in assay [4] (at 50.0 µM), 4.65%. The growth inhibition is 56% in assay [5] (setting [7]); 90% (active) in assay [5] (setting [8]); 78.7% (active) in assay [5] (at 50.0 µM); 64% in assay [6] (setting [7]); 93% (active) in assay [6] (setting [8]); 58.4% in assay [6] (at 50.0 µM).

Turning to `Nc1ccc(S(=O)(=O)Nc2nc3ccccc3nc2N2CCCCCC2)cc1`, the growth inhibition in assay [1] (setting [7]) is 30%; in assay [1] (setting [8]) it was 79% (active); in assay [1] (at 50.0 µM), 43.5%; in assay [2] (setting [7]), 30%; in assay [2] (setting [8]) it was 87% (active); in assay [2] (at 50.0 µM) it was 48.1%. Also, the growth inhibition in assay [3] (setting [7]) was 36%; in assay [3] (setting [8]), 92% (active); in assay [3] (at 50.0 µM), 82.2% (active); in assay [4] (setting [7]) it was 40%; in assay [4] (setting [8]), 92% (active); in assay [4] (at 50.0 µM), 82.5% (active). For the same compound, the growth inhibition was 44% in assay [5] (setting [7]); 95% (active) in assay [5] (setting [8]); 85.2% (active) in assay [5] (at 50.0 µM); 39% in assay [6] (setting [7]); 90% (active) in assay [6] (setting [8]); 85.6% (active) in assay [6] (at 50.0 µM).

For the compound `CN(C)CC(C)(C)/C(=N\Nc1ccccc1)c1ccccc1`, the growth inhibition in assay [1] (setting [7]) was 6%; in assay [1] (setting [8]), 82% (active); in assay [1] (at 50.0 µM), 5.6%; in assay [2] (setting [7]), 3%; in assay [2] (setting [8]), 86% (active); in assay [2] (at 50.0 µM), -5.2%. Besides, the growth inhibition in assay [3] (setting [7]) is 51%; in assay [3] (setting [8]), 95% (active); in assay [3] (at 50.0 µM) it was 4.55%; in assay [4] (setting [7]) it was 25%; in assay [4] (setting [8]), 62%; in assay [4] (at 50.0 µM) it was 38.9%. The growth inhibition in assay [5] (setting [7]) was 30%; in assay [5] (setting [8]), 93% (active); in assay [5] (at 50.0 µM), 98% (active); in assay [6] (setting [7]), 22%; in assay [6] (setting [8]), 80% (active); in assay [6] (at 50.0 µM), 33%.

As to `COc1ccc(C(c2cc3c(cc2O)OCO3)N2CCOCC2)cc1OC` (stereo not given), the growth inhibition in assay [1] (setting [7]) is -2%; in assay [1] (setting [8]), 39%; in assay [1] (at 50.0 µM) it was 77.5% (active); in assay [2] (setting [7]), -5%; in assay [2] (setting [8]), 59%; in assay [2] (at 50.0 µM), 86.5% (active). Moreover, the growth inhibition was -2% in assay [3] (setting [7]); 43% in assay [3] (setting [8]); 96.5% (active) in assay [3] (at 50.0 µM); 0% in assay [4] (setting [7]); 12% in assay [4] (setting [8]); 67.5% in assay [4] (at 50.0 µM). The growth inhibition was -5% in assay [5] (setting [7]); 41% in assay [5] (setting [8]); 98% (active) in assay [5] (at 50.0 µM); -2% in assay [6] (setting [7]); 35% in assay [6] (setting [8]); 70.7% (active) in assay [6] (at 50.0 µM).

Regarding `NC(=S)N/N=C1/C(=O)c2cccc3cccc1c23`, the growth inhibition in assay [1] (setting [7]) was 10%; in assay [1] (setting [8]), 96% (active); in assay [1] (at 50.0 µM) it was 91.8% (active); in assay [2] (setting [7]) it was -2%; in assay [2] (setting [8]), 78% (active); in assay [2] (at 50.0 µM), 0.1%. The growth inhibition in assay [3] (setting [7]) was 1%; in assay [3] (setting [8]), 80% (active); in assay [3] (at 50.0 µM), 66.7%; in assay [4] (setting [7]) it was -9%; in assay [4] (setting [8]), 65%; in assay [4] (at 50.0 µM), -26.7%. Further, the growth inhibition in assay [5] (setting [7]) is 9%; in assay [5] (setting [8]) it was 65%; in assay [5] (at 50.0 µM) it was 7.65%; in assay [6] (setting [7]), 6%; in assay [6] (setting [8]), 90% (active); in assay [6] (at 50.0 µM), 70.5% (active).

As to `Oc1ccccc1/C=N/NC(=S)NC12CC3CC(CC(C3)C1)C2`, the growth inhibition is 7% in assay [1] (setting [7]); 19% in assay [1] (setting [8]); 81.3% (active) in assay [1] (at 50.0 µM); 14% in assay [2] (setting [7]); 11% in assay [2] (setting [8]); 29.6% in assay [2] (at 50.0 µM). Also, the growth inhibition was 27% in assay [3] (setting [7]); 19% in assay [3] (setting [8]); 64.4% in assay [3] (at 50.0 µM); -38% in assay [4] (setting [7]); 20% in assay [4] (setting [8]); 31.1% in assay [4] (at 50.0 µM). For the same compound, the growth inhibition was 21% in assay [5] (setting [7]); 21% in assay [5] (setting [8]); 42.8% in assay [5] (at 50.0 µM); 10% in assay [6] (setting [7]); 41% in assay [6] (setting [8]); 85.9% (active) in assay [6] (at 50.0 µM).

For `CC(=O)O/C=C\COC(C)=O`, the growth inhibition in assay [1] (setting [7]) is 4%; in assay [1] (setting [8]) it was 4%; in assay [1] (at 50.0 µM) it was 79.8% (active); in assay [2] (setting [7]), 2%; in assay [2] (setting [8]) it was -2%; in assay [2] (at 50.0 µM) it was 47.8%. The growth inhibition in assay [3] (setting [7]) is 3%; in assay [3] (setting [8]) it was 2%; in assay [3] (at 50.0 µM), 42.5%; in assay [4] (setting [7]), 3%; in assay [4] (setting [8]), -2%; in assay [4] (at 50.0 µM), 33.5%. The growth inhibition is 6% in assay [5] (setting [7]); 1% in assay [5] (setting [8]); 86.3% (active) in assay [5] (at 50.0 µM); 2% in assay [6] (setting [7]); 6% in assay [6] (setting [8]); 39.3% in assay [6] (at 50.0 µM).
